The text below walks through data of PubChem BioAssay (Tox21).

Molecules are shown by their SMILES. Where “and” joins values, the source holds several entries; their conditions need not be identical. Identical values can stand only once. Results filed as inconclusive are left out. Entries that show only a call come without a potency. Calls of active or inactive are those of the source. Calls follow the shape of the dose curve; as a rule, active = well fitted cell-killing curve with a large enough effect in the repeat runs; inconclusive = weak or mixed curves, or effect the other way; inactive = flat fitted curve, though single readings scatter.
Potency is read from the fitted curve at half-maximal effect.

The nature of the assay: qHTS assay to identify small molecule antagonists of the androgen receptor (AR) signaling pathway using the MDA cell line - cell viability counter screen (AID 743041; also: nearly all actives have a fitted effect of over 45% in size). The conditions noted are these: MDA-kb2 viability, CellTiter-Fluor, 16 h, cells co-treated with R1881 androgen agonist; series mostly up to 70.3 µM. The source says:
National Center for Advancing Translational Sciences [NCATS]
NIH Chemical Genomics Center [NCGC]
U.S. Environmental Protection Agency [EPA]
National Institutes of Environmental Health Sciences [NIEHS]
National Toxicology Program [NTP]
U.S. Food and Drug Administration [FDA]
Androgen receptor (AR), a nuclear hormone receptor, plays a critical role in AR-dependent prostate cancer and other androgen related diseases. Endocrine disrupting chemicals (EDCs) and their interactions with steroid hormone receptors like AR may cause disruption of normal endocrine function as well as interfere with metabolic homeostasis, reproduction, developmental and behavioral functions. To identify the compounds that inhibit AR signaling, MDA-kb2 AR-luc cell line (from ATCC, deposited by Wilson et al.) was used to screen the Tox21 10K compound library. MDA-kb2 AR-luc cell line is human breast carcinoma cell line that was stably transfected with a luciferase reporter gene under control of the MMTV promoter containing response elements for both androgen receptor (AR) and glucocorticoid receptor (GR). The cytotoxicity of the Tox21 compound library against the MDA-kb2 AR-luc cell line was tested in parallel by measuring the cell viability using CellTiter-Fluor assay (Promega, Madison, WI) in the same wells.
Tox21 Assay Protocol Summary:
MDA-kb2 AR-luc cells were dispensed at 3,000 cells/4 uL/well of culture medium into white wall/solid-bottom 1536-well plates using a Multidrop Combi (ThermoFisher Scientific, Waltham, MA) dispenser. After the assay plates were incubated at a 37C and 0% CO2 for 5 hr, 23 nL of compounds dissolved in DMSO, positive controls or DMSO only was transferred to the assay plate by a Pintool station (Kalypsys, San Diego, CA), followed by addition of 1 uL of agonist (R1881) in culture medium using a Bioraptr Flying Reagent Dispenser (FRD) workstation (Beckman Coulter, Indianapolis, IN, USA). The plates were incubated at a 37C and 0% CO2 for 16 h. After 15.5 h incubation, 1uL of CellTiter-Fluor reagent (Promega) was added using a Bioraptr FRD to each plate for measuring cytotoxicity. The fluorescence intensity was quantified on a ViewLux plate reader (PerkinElmer, Shelton, CT) following 30 min incubation at 37C and 0% CO2.
On the technique in general: In qHTS, concentration-response curves come from the screen itself.
Consider `Cc1ccc2c(n1)Oc1ccc(C(C)C(=O)OCC(=O)N(C)C)cc1C2` (stereo not given), for which the Potency result was “inactive”.

Consider `COC(=O)c1ccccc1`, for which the Potency entry was “inactive”.

Turning to `O=C(COc1ccc(Cl)cc1)N1CCN(Cc2ccc3c(c2)OCO3)CC1`, the Potency result was “inactive”.

Turning to `CCCCc1oc2ccccc2c1C(=O)c1cc(I)c(OCCN(CC)CC)c(I)c1`, the Potency result was “inactive”.

Turning to `OC[C@H]1O[C@@H]2O[C@H]3[C@H](O)[C@@H](O)[C@@H](O[C@H]4[C@H](O)[C@@H](O)[C@@H](O[C@H]5[C@H](O)[C@@H](O)[C@@H](O[C@H]6[C@H](O)[C@@H](O)[C@@H](O[C@H]7[C@H](O)[C@@H](O)[C@@H](O[C@H]8[C@H](O)[C@@H](O)[C@@H](O[C@H]1[C@H](O)[C@H]2O)O[C@@H]8CO)O[C@@H]7CO)O[C@@H]6CO)O[C@@H]5CO)O[C@@H]4CO)O[C@@H]3CO`, the Potency entry was “inactive”.

On to `OC1CCCCCCCCCCC1`, for which the Potency result is “inactive”.

With `O=C(/C=C/c1ccccc1)OCc1ccccc1`, the Potency result was “inactive”.

Consider `NC=O`, for which the Potency entry is “inactive”.

Consider `CC(C)OB(OC(C)C)OC(C)C`, for which the Potency result was “inactive”.

`OC(CCl)CCl`: the Potency entry was “inactive”.

Regarding `COc1cccc2c1C(=O)c1c(O)c3c(c(O)c1C2=O)C[C@@](O)(C(=O)CO)C[C@@H]3O[C@H]1C[C@H](N)[C@H](O)[C@H](C)O1`, the Potency result is “inactive”.

For `Cc1ncc[nH]1`, the Potency entry was “inactive”.

In the case of `CC1=CCC(C(C)(C)O)CC1` (stereo not given), the Potency result was “inactive”.

As to `CCCCOCCOCCO`, the Potency entry was “inactive”.

As for `O=C1OC2(c3cc(Br)c(O)c(Br)c3Oc3c2cc(Br)c(O)c3Br)c2c(Cl)c(Cl)c(Cl)c(Cl)c21`, the Potency was 4.33 µM (active) and 37.1 µM (active).

For the compound `CN(C)c1nc(N(C)C)nc(N(C)C)n1`, the Potency entry is “inactive”.

Consider `Cc1cccc([N+](=O)[O-])c1C`, for which the Potency result was “inactive”.

As for `COc1ccccc1/C=C/C=O`, the Potency entry is “inactive”.

In the case of `Cc1cccc(C(=O)O)c1`, the Potency entry was “inactive”.

In the case of `O=C(/C=C/C=C/c1ccc2c(c1)OCO2)N1CCCCC1`, the Potency entry was “inactive”.

As to `c1cc(-c2ccncc2)ccn1`, the Potency result was “inactive”.

For `CCCCNS(=O)(=O)c1ccccc1`, the Potency result was “inactive”.

Take `O=Cc1ccccc1O`: the Potency entry is “inactive”.

As to `O=P(O)(O)O`, the Potency result was “inactive”.

Turning to `CC(=O)c1ccccn1`, the Potency entry was “inactive”.

On to `O=C(Nc1ccc(Cl)cc1)Nc1ccc(Cl)c(Cl)c1`, for which the Potency is 24.3 µM (active).

Take `C=C(C)C1CC=C(C)CC1` (stereo not given): the Potency result was “inactive”.

Turning to `O=S(=O)(O)c1ccc(O)cc1`, the Potency result was “inactive”.

On to `C=CC(C)(CCC=C(C)C)OC(C)=O` (stereo not given), for which the Potency result was “inactive”.

In the case of `C[Si](C)(C)O[Si](C)(C)C`, the Potency entry is “inactive”.

In the case of `CCCc1c(OCCCCc2nn[nH]n2)ccc(C(C)=O)c1O`, the Potency entry was “inactive”.

Turning to `CC(=O)CC/C=C(\C)CCC=C(C)C`, the Potency entry was “inactive”.

Take `CC(=O)O[C@]1(C(C)=O)CC[C@H]2[C@@H]3C=C(Cl)C4=CC(=O)[C@@H]5C[C@@H]5[C@]4(C)[C@H]3CC[C@@]21C`: the Potency result was “inactive”.

As for `Cc1c(OCC(F)(F)F)ccnc1CS(=O)c1nc2ccccc2[nH]1` (stereo not given), the Potency entry is “inactive”.

On to `CCCCCCCCCCCO`, for which the Potency result is “inactive”.

`c1ccc2c(c1)c1cccc3ccc4cccc2c4c31`: the Potency result was “inactive”.

For the compound `Nc1ccc(S(=O)(=O)Nc2cnc3ccccc3n2)cc1`, the Potency entry is “inactive”.

As to `O=C(c1ccc(OCCN2CCCCC2)cc1)c1c(-c2ccc(O)cc2)sc2cc(O)ccc12`, the Potency was 68.7 µM (active) and 61.1 µM (active).

Turning to `O=C(O)c1ccccc1Nc1cccc(C(F)(F)F)c1`, the Potency entry is “inactive”.

`CNCCCC12CCC(c3ccccc31)c1ccccc12`: the Potency was 61.1 µM (active).
